Measurements reported in the supplement of paper PMC11219838.
Values without a mark were called inactive.

Legend:
Conditions in all cases: 60 µM; 5 days; temperature: 20 °C
Meloidogyne hapla J2 = assay: proportion of mobile M. hapla J2 relative to DMSO control (fraction of DMSO control); higher = more viable, less nematicidal, active = 0.7 or less
How it was run: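 Sealed 96-well plates, each well holding around 25 M. hapla J2 in distilled water with compound pinned to 60 µM final (0.6% v/v DMSO), were shaken at 200 rpm for 5 days at 20 °C. Then 2 µL of 1 M NaOH was added to each well. Microscope-scored mobility was normalised to the mean of DMSO-only wells from the same plate. Eight such wells were on each plate, and the two biological replicates were averaged.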

[1] = test system: Caenorhabditis elegans dauer (daf-2(e1370)); assay: proportion of mobile C. elegans dauer larvae relative to DMSO control (fraction of DMSO control); higher = more viable, less nematicidal, active = 0.63 or less; extreme values may be limits of the assay
How it was run: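 The proportion of mobile worms, relative to DMSO wells, was scored by dissection microscope and averaged over two biological replicates. Worms were C. elegans dauers, about 20 per well in liquid NGM in 96-well plates, generated from synchronized larvae on MYOB plates with E. coli OP50 at 25 °C for 48 h. They were treated with compound pinned to 60 µM final (0.6% v/v DMSO) and kept in sealed plates shaken at 200 rpm for 5 days at 20 °C.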

Ditylenchus dipsaci = assay: proportion of mobile D. dipsaci (mixed stage) relative to DMSO control (fraction of DMSO control); higher = more viable, less nematicidal, active = 0.86 or less; extreme values may be limits of the assay
How it was run: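 Mobility, expressed relative to DMSO controls, is the mean of two biological replicates. The test organisms were D. dipsaci grown on pea plants in Gamborg B-5 agar and extracted into water by filter funnel, with about 20 added per well of a 96-well plate in distilled water. Compound was pinned to 60 µM final (0.6% v/v DMSO), plates were sealed and shaken at 200 rpm for 5 days at 20 °C, and mobile worms were scored under a microscope once 2 µL 1 M NaOH had been added.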

SMILES	proportion of mobile M. hapla J2 (Meloidogyne hapla J2)	proportion of mobile C. elegans dauer larvae [1]	proportion of mobile D. dipsaci (Ditylenchus dipsaci)
Brc1ccc(-c2noc(-c3ccco3)n2)cc1	1.01	0 (active)	0.875
COc1cccc(-c2nnc(SCC(=O)Nc3cccc(C(F)(F)F)c3)o2)c1	1.01	–	1
Cc1ccc(-c2noc(CSc3nc4ccccc4[nH]3)n2)cc1	1.05	–	1
Cc1ccccc1-c1noc(-c2ccccc2OCC(N)=O)n1	0.993	–	1
COc1nc(C)ccc1-c1noc(-c2ccccc2C)n1	0.668 (active)	–	1
Clc1ccc(-c2nc(-c3ccncc3)no2)cc1Cl	0.987	1	1
CC(C)CCC(=O)Nc1ccccc1-c1nc(-c2ccncc2)no1	0.977	–	1
O=C(CSc1nnc(-c2ccco2)o1)c1ccc(Br)cc1	0.997	1	1
CCNC(=O)c1ccccc1-c1nc(-c2ccccc2)no1	0.908	–	1
COc1ccccc1-c1nnc(SCC(=O)Nc2ccc(Br)cn2)o1	0.908	–	1
Clc1ccc(OCc2ccccc2)c(-c2nc(-c3cccnc3)no2)c1	1.01	–	0.917
Cc1cccc(OCc2nc(-c3ccc(Br)cc3)no2)c1	1.04	–	1
Cc1ccc(-c2noc(COc3ccccc3Cl)n2)cc1	0.96	–	1
COc1cccc(-c2noc(-c3ccc(Cl)cc3)n2)c1	0.983	0.562 (active)	1
Fc1ccc(-c2noc(-c3ccc(F)cc3)n2)cc1	1.01	–	1
COc1ccc(-c2noc(-c3cccc(Cl)c3)n2)cc1	0.819	–	1
Cc1ccc(NC(=O)CSc2nnc(-c3ccc(C(C)(C)C)cc3)o2)c(C)c1	0.766	1	1
COc1ccc(C(=O)CSc2nnc(-c3ccccc3)o2)cc1	0.987	–	1
Brc1ccc(OCc2nc(-c3cccs3)no2)cc1	0.963	–	1
Cc1ccccc1-c1noc(CSc2nc3ccccc3[nH]2)n1	0.918	–	1
Cc1cc(Cl)ccc1OCc1nc(-c2ccccc2)no1	1.02	–	1

SMILES	proportion of mobile M. hapla J2 (Meloidogyne hapla J2)	proportion of mobile C. elegans dauer larvae [1]	proportion of mobile D. dipsaci (Ditylenchus dipsaci)
Cc1ccc(OCc2nc(-c3cccnc3)no2)c(Br)c1	0.992	–	1
O=C(CSc1nnc(-c2ccccc2)o1)NCc1ccccc1	0.948	–	1
Cc1ccc(-c2nnc(SCC(=O)NCc3ccccc3)o2)cc1	1.04	–	1
N#Cc1ccccc1CSc1nnc(-c2ccco2)o1	0.859	–	1
Brc1cccc(-c2nnc(SCc3ccccc3)o2)c1	0.968	–	1
O=C(CSc1nnc(-c2ccco2)o1)Nc1ccc(Br)cn1	0.756	–	1
O=C(c1ccccc1-c1nc(-c2ccccc2)no1)N1CCCCC1	1.06	–	1
Cc1ccc(-c2nc(-c3ccccc3Cl)no2)cc1	0.998	–	1
CCOC(=O)c1c(NC(=O)CSc2nnc(-c3ccc(Cl)cc3)o2)sc(C)c1C	1.09	–	1
COc1ccc(Cl)cc1-c1nnc(SCC(=O)Nc2nccs2)o1	0.826	–	1
CCOc1ccccc1-c1nc(-c2ccc(NC(=O)CCc3ccc(OC)cc3)cc2)no1	0.918	–	1
CC(=O)Nc1ccc(NC(=O)c2ccccc2-c2nc(-c3ccccc3Cl)no2)cc1	0.866	–	1
COc1ccc(Cl)cc1-c1noc(-c2ccccc2)n1	1.02	–	1
COc1ccc(Cl)cc1NC(=O)CSc1nnc(-c2ccc(Br)cc2)o1	1.03	–	1
COc1cccc(-c2noc(COc3ccc4ccccc4c3)n2)c1	1.04	–	1
c1coc(-c2nc(-c3cccs3)no2)c1	1.01	–	1
Brc1cccc(-c2noc(-c3ccc4c(c3)OCO4)n2)c1	1.03	–	1
O=C(Nc1cccc(-c2noc(COc3ccccc3)n2)c1)c1cccs1	0.847	–	1
O=C(c1ccccc1-c1nc(-c2ccccc2Cl)no1)N1CCCCC1	0.932	–	1
COc1ccc(Cl)cc1NC(=O)CSc1nnc(-c2ccc(C)cc2)o1	0.982	–	1
O=C(Nc1ccccc1-c1nc(-c2cccnc2)no1)c1cccc(Cl)c1	0.837	–	1

SMILES	proportion of mobile M. hapla J2 (Meloidogyne hapla J2)	proportion of mobile C. elegans dauer larvae [1]	proportion of mobile D. dipsaci (Ditylenchus dipsaci)
O=C(NC1CCCCC1)c1ccccc1-c1nc(-c2ccc(F)cc2)no1	0.863	–	1
CCCCc1nc(-c2ccc(-c3ccc(C)cc3)nc2OC)no1	0.843	–	1
COc1ccc(Cl)cc1-c1noc(COc2ccc(Cl)cc2)n1	0.964	–	1
COc1ccc(-c2noc(-c3ccc(Cl)cc3)n2)cc1	0.983	–	1
COc1nc(-c2ccc(C)cc2)ccc1-c1noc(-c2ccc(F)cc2)n1	0.925	–	1
CC(C)C(=O)Nc1ccccc1-c1nc(-c2ccncc2)no1	0.987	–	1
Cc1ccc(-c2noc(-c3ccc(Br)cc3)n2)cc1	1.05	–	1
COc1cccc(-c2noc(COc3ccc(C)cc3C)n2)c1	0.941	–	1
Clc1ccc(-c2nc(-c3ccccc3Br)no2)cc1	0.984	–	1
O=C(CSc1nnc(-c2ccccc2)o1)Nc1cccc(Br)c1	1.05	–	1
c1ccc(-c2nnc(SCc3nc4ccccc4[nH]3)o2)cc1	1.04	–	1
O=C(CSc1nnc(-c2ccccc2)o1)Nc1ccccc1C(F)(F)F	0.918	–	1
CCn1c(SCc2nc(-c3cccs3)no2)nnc1-c1ccco1	0.813	–	1
COc1ccc(-c2nnc(SCC(=O)Nc3ccc(Br)cc3C(C)C)o2)cc1	1	–	1
Cc1cccc(-c2noc(-c3cccc(Cl)c3)n2)c1	1	–	1
CCSc1nnc(-c2ccc(Cl)cc2Cl)o1	0.607 (active)	–	0.739 (active)
Cc1cc(Br)ccc1OCc1nc(-c2ccncc2)no1	1.01	–	1
COc1ccc(-c2nnc(SCc3ccc(Cl)cc3Cl)o2)cc1	1.04	–	1
Cc1ccc(-c2nc(-c3cccnc3)no2)c(C)c1	1.1	–	1
Cc1ccc(NC(=O)CSc2nnc(-c3ccco3)o2)cc1Br	1.03	–	1
O=C(CSc1nnc(-c2ccccc2)o1)NC1CCCCC1	1.01	–	1

SMILES	proportion of mobile M. hapla J2 (Meloidogyne hapla J2)	proportion of mobile C. elegans dauer larvae [1]	proportion of mobile D. dipsaci (Ditylenchus dipsaci)
CCOc1ccccc1-c1nc(-c2ccc(Cl)cc2)no1	0.856	–	1
Cc1ccc(-c2nnc(SCC(=O)Nc3ccc(Br)c(C)c3C)o2)cc1	–	1	1
Fc1ccc(-c2nc(-c3ccc(Br)cc3)no2)cc1	0.848	–	1
COc1ccccc1-c1nnc(SCc2ccccc2C)o1	0.929	–	1
CCOc1ccc(-c2nc(-c3ccccc3)no2)cc1	0.922	–	1
Cn1c(SCc2cccc(F)c2)nnc1-c1ccco1	–	1	1
COc1nc(-c2ccc(Cl)cc2)ccc1-c1noc(-c2ccncc2)n1	0.921	–	1
COc1cccc(-c2noc(COc3ccc(C(C)C)cc3)n2)c1	0.968	–	1
COc1ccc(-c2noc(CSc3nc(C)cc(C)n3)n2)cc1	0.992	–	0.833 (active)
COc1ccc(-c2nnc(SCC(=O)Nc3cc(Cl)ccc3C)o2)cc1	–	1	1
Cc1ccc(OCc2nc(-c3ccncc3)no2)cc1C	1.03	–	1
CCOc1ccc(-c2nc(-c3ccc(C)cc3)no2)cc1	0.966	–	1
COc1cccc(OCc2nc(-c3cccc(Br)c3)no2)c1	0.999	–	1
COc1ccc(NC(=O)CSc2nnc(-c3ccccc3)o2)cc1	0.907	–	1
CCOc1cc(-c2nc(-c3ccc(OC)cc3)no2)cc(OCC)c1OCC	–	1	1
Brc1ccc(-c2noc(-c3cccs3)n2)o1	0.7 (active)	–	1
COc1ccc(-c2nnc(SCc3cccc(C#N)c3)o2)cc1	0.785	–	1
Brc1ccccc1-c1nc(-c2ccncc2)no1	0.995	–	1
Cc1ccc(OCc2nc(-c3ccccc3Cl)no2)c(C)c1	1	–	1
O=C(Nc1ccccc1-c1nc(-c2cccnc2)no1)c1cc2ccccc2o1	0.919	–	0.9
Cc1ccccc1-c1noc(-c2ccc(F)cc2)n1	0.909	–	1
